High-throughput results from PubChem.
MARV entry inh = qHTS for inhibitors of binding or entry into cells for Marburg Virus. Marburg virus pseudotyped entry inhibition, cell reporter. Potency, µM (highest dose often 37.8 µM), for inactives: top-dose activity change, negative = inhibition, most hits filed as inhibitors. AID 540276, 2011. 300,000 compounds, 1.8% hits; calls by dose curve; tested in HEK293 cells; further: potency means the concentration at half of the fitted maximal effect; on the % scale 0 is the no-effect control and ±100 the full control effect
HCV inhibitor = qHTS Assay for Inhibitors of Hepatitis C Virus (HCV). Huh7.5.1 HCVcc-Cre infection, luciferase reporter, 44 h. 340,000 compounds, 3.4% hits. Potency, µM (series often up to 41.8 µM), for the others: top-dose activity change, negative = inhibition, usual class: inhibitors. AID 651820, 2012; active means well fitted inhibition curve with a large enough effect; inconclusive means small, poorly fitted or top-dose-only effect, or another doubt; inactive means no such curve, though single readings can be large or run the other way; further: potency means the concentration at half of the fitted maximal effect; on the % scale 0 is the no-effect control and ±100 the full control effect
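1,000 cells/well; 4 h culture; + compound; + HCVcc-Cre (~0.5 moi); 44 h; luciferase substrate, RT 15 min; read 15 sec.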
FMDV inh = High Throughput Screening for Foot and Mouth Disease Virus Antivirals | FMDV antiviral cell-based qHTS | Potency, µM (series often up to 57.9 µM), for inactives: at the highest dose activity change, negative = inhibition, most hits filed as inhibitors | 410,000 compounds, 1.2% hits | AID 1159524, 2015; calls by dose curve; tested in HEK293T cells; further: read-out not given here; potency means the concentration at half of the fitted maximal effect; on the % scale 0 is the no-effect control and ±100 the full control effect; nearly all actives have a fitted effect of over 45% in size
Cycloheximide cs = Cycloheximide Counterscreen for Small Molecule Inhibitors of Shiga Toxin; cell reporter, cycloheximide protein synthesis inhibition counterscreen; max response, %; 300,000 compounds, 12% hits; AID 2314, 2010; in the data active means max response mostly above about 13%, no sharp cut-off; inactive means mostly below about 14%; further: read at 38.3 µM for the half of the compounds with a filed dose; 0% is about no effect
LASV entry inh = qHTS for Inhibitors of binding or entry into cells for Lassa Virus; Lassa virus pseudotype entry inhibition, cell reporter; AID 540256, 2011; 300,000 compounds, 1.2% hits; Potency, µM (highest dose often 37.9 µM), without a hit: at the top dose activity change, negative = inhibition, usual class: inhibitors; calls by dose curve; tested in HEK293 cells; further: potency means the concentration at half of the fitted maximal effect; on the % scale 0 is the no-effect control and ±100 the full control effect; nearly all actives have a fitted effect of over 50% in size
Shiga toxin inh = A qHTS for Small Molecule Inhibitors of Shiga Toxin. inhibition, % at 38.7 µM. AID 2315, 2010. 290,000 compounds, 9.2% hits. Vero cells, Shiga toxin protein synthesis inhibition reporter; in the data active means inhibition mostly above about 28%, no sharp cut-off; inactive means mostly below about 43%; further: 0% is about no effect
Numbers without * were called inactive; ? = inconclusive; · = not tested or not shown; + = active, no number; [ ] = another dose, or the depositor's remark. Only some compounds are listed: those with a hit (about 13% of all), similar ones and a draw of the others.

SMILES	MARV entry inh	HCV inhibitor	FMDV inh	Cycloheximide cs	LASV entry inh	Shiga toxin inh
COc1cc(O)oc1C=Nc1ccccc1	17%	-1%	24%	27*	?	109*
COC(=O)c1cccc(Nc2c3c(nc4ccccc24)CCC3)c1	?	3.2µM*	?	-2	?	1
O=C(Cc1csc(Nc2nc(=S)[nH]c3ccccc23)n1)NCCCN1CCN(c2ccccc2F)CC1	?	4µM*	-27%	-2	·	-21
COc1ccc(/C=C/C(=O)c2ccccn2)cc1	-8%[46.1 µM]	12%	5%	24*	-5%[46.1 µM]	43
COc1ccccc1C(=O)N=c1sc2c(C)ccc(OC)c2n1C	?	?	19%	40*	-22%[46.1 µM]	107*
CC(C)(C)c1ccc(C(=O)NCc2cccnc2)cc1	26%	-8%	20%	26	?	47
CC1=CN2C(=N)/C(=C\c3cn(CCCOc4ccccc4)c4ccccc34)C(=O)N=C2S1	?	2%	-28%	12*	?	10
Cn1c(O)c(/C=C2\N=c3ccccc3=C2CCNC(=S)NC2CC2)c(=O)n(C)c1=O	7%[46.1 µM]	7%	13µM*	-1	-9%[46.1 µM]	9
CCCCCCCCC(NC(=O)c1ccc(C#N)cc1)C(=O)NCCC (configuration not stated)	·	10%	-7%	·	·	·
CC(=NNC(=O)c1ccncc1)c1ccc2ccccc2c1O	7.9µM*	?	-2%	·	5µM*	·
COc1ccc(NC(=O)CCc2c(C)nc3cc(-c4cccc(F)c4)nn3c2C)cc1Cl	5%[46.1 µM]	·	-30%	·	5%[46.1 µM]	·
FC(F)(F)c1cc(-c2ccco2)nc(-n2cnc3ccccc32)n1	-9%	?	-10%	-4	-19%	3
Cc1ccc(C)c2[nH]c(=O)c(C(c3nnnn3CCc3ccccc3)N3CCOCC3)cc12 (configuration not stated)	?	10%	0%	-6	?	-6
Cc1ccc(NC(=O)CCCN2C(=S)NC(C)(C)CC2C)cc1 (configuration not stated)	-2%	17%	-13%	1	2%	-8
Cc1c(Cl)cccc1NC(=O)NCc1ccccn1	·	1%	29%	15*	·	31
Cc1ccc(CNC(=O)CN(C)S(=O)(=O)c2cnc[nH]2)cc1	-2%	21%	5%	-1	-1%	-5
COc1ccc(/C=C/C(=O)Nn2cnnc2)cc1	10%	0%	-8%	-2	0%	12
CS(=O)(=O)N1CCC(C(=O)Nc2ccc(OCc3ccccc3)cc2)CC1	-1%	13%	15%	0	-5%	23
CCN(CC)S(=O)(=O)c1cccc(-c2nnc(SC(C)C(N)=O)n2CCc2ccccc2)c1 (configuration not stated)	-4%[46.1 µM]	-11%	-17%	-4	-16%	-11
O=C(COc1ccccc1[N+](=O)[O-])Nc1cccc(Cl)c1N1CCOCC1	?	?	40µM*	-1	?	-6
Nc1cc(C(=O)c2ccccc2)ccc1N1CCOCC1	-10%	-29%	-2%	27*	0%	117*
CCCCc1c(C)nc2c(OC)cccc2c1SCC(=O)O	1%[46.1 µM]	7%	-15%	-2	19%[46.1 µM]	-8
Cc1onc(-c2ccccc2)c1C(=O)Nc1ccc(-c2nnc3n2CCCCC3)cc1	?	?	10%	-2	?	-9
O=C(Nc1ccccc1Cl)c1cccc(NC(=O)C2CCCC2)c1	·	?	40%	12*	·	2
O=C(Nc1ccc(N2CCCC2)cc1)c1ccc2ccccc2c1	-7%	5%	5%	49*	0%	+
SMILES	MARV entry inh	HCV inhibitor	FMDV inh	Cycloheximide cs	LASV entry inh	Shiga toxin inh
Cc1ccc(C)c(-c2csc(N/N=C/c3ccco3)n2)c1	5µM*	13µM*	-9%	17	2µM*	95*
COc1ccc(Nc2nc(NCc3ccco3)nc(N)c2[N+](=O)[O-])cc1	15%[14.2 µM]	-22%	-11%	-2	-12%	-9
CCOc1c(Cl)cc(C(=O)NCCN2CCCCC2)cc1Cl	?	10µM*	-8%	-4	-14%	1
O=C(CCc1ccccc1)Nc1cc2c(cc1Cl)OCCO2	-15%	3%	7%	47*	-25%	80*
Cc1ccc(Nc2cc(=O)[nH]c(=O)[nH]2)c(C)c1	?	21%	-6%	-7	26%	5
COc1ccc(/C=C/c2c(-c3ccccc3OC)sc3ccccc23)cc1OC	·	?	-2%	·	·	·
O=c1c2c(-c3ccccc3)csc2ncn1/N=C/c1cn(-c2ccccc2)nc1-c1cccs1	·	·	·	-2	·	-14
N#Cc1nc(COc2ccccc2Cl)oc1NCc1cccnc1	2%	15%	-7%	14	0%	38*
CC(C)(C)c1ccc(C(=O)NC(=S)Nc2nc3c(s2)CCCC3)cc1	1.3µM*	?	?	69*	?	113*
Cc1cc(NC(=O)CSc2nnc3ccccn23)no1	-1%[46.1 µM]	11%	4%	-2	?	-10
COc1ccc(C(=O)Oc2cc(/C=N/NS(=O)(=O)c3ccccc3)ccc2OC)cc1	11%	-13%	7%	3	-26%	-13
Cc1ccc(C(=O)CNc2ccccc2C)cc1	23%	0%	20%	42*	-15%	118*
COc1ccc(OC)c(CNc2ccc3c(c2)CCC3)c1	1%[46.1 µM]	2%	-5%	43*	-12%[46.1 µM]	66*
NC(=O)c1ccc(-n2nnnc2SCC(=O)Nc2ccccc2-c2ccccc2)cc1	-1%	-23%	?	-4	-23%	5
Cc1cc(C)c(C(=O)CN2C(=O)NC3(CCCCC3)C2=O)cc1C	6%[46.1 µM]	-2%	-2%	21*	4%[46.1 µM]	34*
Cc1csc(=N)n1-c1ccc(Cl)cc1	-8%	-15%	·	59*	?	176*
COc1ccc(CCNC(=O)CO/N=C/c2cc3c(cc2Br)OCO3)cc1OC	?	?	-23%	-4	-8%	-13
O=C(CSc1nnc(Cc2ccccc2)n1C1CCCCC1)N1CCOCC1	-1%	7%	46%	16*	12%	-25
Cc1nn(Cc2ccc(Cl)cc2)c(C)c1NC(=O)Cn1nc([N+](=O)[O-])c(Cl)c1C	?	3.2µM*	-21%	-2	7%	-4
CCOc1ccccc1NC(=O)c1cc(=O)c2ccc(C)cc2o1	6%[46.1 µM]	·	-15%	·	10%[46.1 µM]	·
CCC(C)c1ccccc1NC(=O)COC(=O)c1ccc2[nH]c3c(c2c1)CCCC3 (configuration not stated)	2.2µM*	?	28µM*	-2	?	3
Cc1ccc2nc(Cl)c(-c3ccccc3)cc2c1	-2%[46.1 µM]	-27%	29%	·	?	·
COC(=O)C1=C(\O)CCCC/C=C\1C(=O)O	11%	-9%	-13%	·	15%[46.1 µM]	·
CC(C)c1cc(C(=O)N2CCCC(Nc3ccc(F)cc3)C2)n[nH]1 (configuration not stated)	-10%	·	-12%	19*	8%	16
COc1cc(C(=O)NCc2cc3ccccc3n2C)cc(OC)c1OC	·	-15%	-27%	-1	·	·
COc1ccc(/C=N\NC(=O)c2cc(O)c(O)c(O)c2)cc1COc1ccc(C(=O)OCC(C)C)cc1	·	5.6µM*	13%	6	·	30
